Test results published in PubChem BioAssay AID1209 (Sanford-Burnham Center for Chemical Genomics, 2008).
The whole screen tested about 190,000 compounds, of which about 810 (0.43%) were called active. Cut-off read from the data, not from the text of the source: active = inhibition above about 50%; inactive = the rest. The full list was thinned out, with actives kept by preference.

Molecular target: Mannose-6-phosphate isomerase (Homo sapiens) (UniProt P34949)
Test: MPI enzyme activity inhibition – biochemical, fluorescence intensity, coupled assay, primary screen (AID 1209);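 note: plate controls were DMSO vehicle for no effect and wells lacking substrate for full effect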
Conditions: purified PMI enzyme, at 20 µM, stronger effect = higher value

Sequence of Mannose-6-phosphate isomerase (Homo sapiens) (P34949 whole entry, looked up): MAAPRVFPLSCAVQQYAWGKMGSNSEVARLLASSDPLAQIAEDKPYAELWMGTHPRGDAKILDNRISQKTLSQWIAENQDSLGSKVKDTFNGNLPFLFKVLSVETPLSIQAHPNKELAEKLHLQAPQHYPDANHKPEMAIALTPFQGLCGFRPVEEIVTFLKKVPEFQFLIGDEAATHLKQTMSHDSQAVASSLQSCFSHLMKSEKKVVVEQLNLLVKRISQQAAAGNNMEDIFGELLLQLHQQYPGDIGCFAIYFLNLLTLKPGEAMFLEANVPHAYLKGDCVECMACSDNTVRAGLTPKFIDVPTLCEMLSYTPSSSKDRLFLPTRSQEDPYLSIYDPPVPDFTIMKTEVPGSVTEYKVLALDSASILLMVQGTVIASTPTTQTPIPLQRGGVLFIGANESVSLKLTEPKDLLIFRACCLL

SMILES | inhibition
CCn1nc(CC(=O)Nc2nnc(CC(=O)N3CCCC3)s2)c2ccccc2c1=O | 50.5% (active)
CCn1c(CCc2ccccc2)n[nH]c1=S | -3% (inactive)
CC1=C(C(=O)Nc2ccccn2)C(c2ccccc2Cl)NC(=S)N1 (stereo not given) | -6.6% (inactive)
COC(=O)c1ccc(-c2nc(O)c3cnccn23)cc1 | -13.6% (inactive)
Cc1c(Cc2ccccc2)c(=O)oc2c(O)c(O)ccc12 | 77.6% (active)
CC1=NN(c2ccccc2)C(=O)/C1=C/C=C/c1ccccc1 | 3.1% (inactive)
CCOC(=O)c1cnc(SCC(=O)NCc2cccs2)nc1N | -5.5% (inactive)
O=C1CCCN1c1nccs1 | -4.2% (inactive)
CC(C)c1ccc(C(=O)CSc2ncn[nH]2)cc1 | 83% (active)
COc1cccc(-c2ccc(SCC(=O)NCCc3ccccc3)nn2)c1 | 1.9% (inactive)
CCC(C)(C)NC(=O)C(c1ccco1)N(C(=O)c1csnn1)c1cccc(F)c1 (stereo not given) | -1.3% (inactive)
c1ccc(OCc2nnc3sc(-c4cccs4)nn23)cc1 | 65.5% (active)
O=C(Cn1nc(C(F)F)cc1C(F)F)N/N=C/c1ccc2c(c1)OCO2 | 92.9% (active)
S=c1[nH]nc(C2COc3ccccc3O2)o1 (stereo not given) | -16.3% (inactive)
CC(C)(C)NC(=O)NC(=O)Cn1ccsc1=N | 5.2% (inactive)
COc1ccc(C(=O)c2cnc(/N=C/N(C)C)s2)cc1 | 14.2% (inactive)
CCOC(=O)c1ccccc1Nc1cc(C)nc2nc(C)nn12 | 5.5% (inactive)
CCCCn1c(SCC(=O)OCC)nc2c1c(=O)[nH]c(=O)n2C | 3.6% (inactive)
CCc1ccc2nc(NC(=O)Cn3cnc4ccccc4c3=O)sc2c1 | -4% (inactive)
Cc1c(Cl)c(C(=O)NC2CCCC2)nn1C | -11.9% (inactive)
CCOC(=O)c1c(C)oc2c1c(C=NC1CCS(=O)(=O)C1)c(O)c1ccccc12 (stereo not given) | 76.1% (active)
Cc1ccc(C(CC(=O)c2ccco2)SCCO)cc1 (stereo not given) | 88.3% (active)

SMILES | inhibition
C=CCn1c(SCC(=O)c2cccs2)nnc1-c1cccc(OC)c1 | 11.5% (inactive)
Cc1cccc(-n2ccnc2SCC(=O)N2CCCc3ccccc32)c1C | 5.4% (inactive)
C/C(=N\NC(=O)C(c1ccccc1)c1ccccc1)c1ccccn1 | -5% (inactive)
COc1cc(OC)cc(C(=O)N[C@H](C(=O)Nc2nnc(C3CC3)s2)C(C)C)c1 | 11.7% (inactive)
COC(=O)Nc1ccc(S(=O)(=O)Nc2cnc3ccccc3n2)cc1 | -10.9% (inactive)
N#C/C(=C\c1cccc(NC(=O)c2ccccc2Cl)c1)C(=O)NCCc1ccccc1 | 10.1% (inactive)
Cc1ccc(S(=O)(=O)Nc2ccc(O)c(Sc3ncn[nH]3)c2)cc1 | 15.2% (inactive)
CCOC(=O)c1sc(NS(=O)(=O)c2ccc(C)cc2)nc1C | 5.9% (inactive)
CCN(CC)C(=O)c1cn(C)c(=O)c2cc(OC)c(OC)cc12 | 12.6% (inactive)
O=C(NC(Nc1ncccn1)C(=O)c1ccccc1)c1ccccc1 (stereo not given) | -2% (inactive)
O=c1sc2ccccc2c(=O)n1Cc1ccccc1F | 89.5% (active)
Cc1cc(C(=O)N/N=C/c2cccc([N+](=O)[O-])c2O)n[nH]1 | 52.3% (active)
Cc1ccc(-c2nc(N)s[n+]2-c2ccccc2)cc1 | 106% (active)
CCCCC(=O)Nc1sc(C(=O)N(CC)CC)c(C)c1C(=O)OC | 58.3% (active)
O=C(NCCN1CCOCC1)NC1(C(F)(F)F)Oc2ccc(Cl)cc2O1 (stereo not given) | 60.2% (active)
COc1ccc(S(=O)(=O)N2CCOCC2)cc1OC | -10.5% (inactive)
CC(C)c1nnc(NC(=O)CSc2ncn[nH]2)s1 | 10.7% (inactive)
Cc1cc(Oc2ccccc2)nc(SCC(N)=O)n1 | -2% (inactive)
C(=C\c1ccccc1)/C=N/Nc1nc(N2CCOCC2)nc(N2CCOCC2)n1 | -1.4% (inactive)
CN1CCc2cc3c(c4c2[C@H]1[C@H](O)c1ccccc1-4)OCO3 | 15.6% (inactive)
Cc1cccc(C(C)C)c1NC(=O)COC(=O)Cc1ccsc1 | 9% (inactive)
Cc1ccc([N+](=O)[O-])cc1-c1[nH]c(-c2ccc(O)c(O)c2)nc1-c1ccccc1 | 51.7% (active)

SMILES | inhibition
CCOc1cc2c(C#N)c(N3CCCCC3)nc(N)c2c(N)n1 | 62.4% (active)
O=C(COC(=O)c1ccccc1NC(=O)C1CC1)c1ccc2c(c1)OCCO2 | 20.7% (inactive)
Cc1cc(C)nc(SCC(=O)c2ccc([N+](=O)[O-])cc2)n1 | -11.2% (inactive)
Cc1c(Br)cc(C(=O)OC2CCN(C)CC2)c(C)c1C | -1.2% (inactive)
CCOC(=O)c1cc(CC)sc1/N=C/c1c(O)ccc2ccccc12 | 37.2% (inactive)
COc1ccc2ccccc2c1C1CC(=O)N2CN(Cc3ccco3)CSC2=C1C#N (stereo not given) | 46.4% (inactive)
CCOc1ccccc1NC(=O)C1CCN(S(=O)(=O)c2c(C)noc2C)CC1 | 5.5% (inactive)
O=C(Cn1cc(C(F)(F)F)ccc1=O)N/N=C/c1ccc(F)cc1 | -3.8% (inactive)
COc1cc(/C=N/N=C(/N)c2nonc2N)cc(Br)c1OCc1cccc(C)c1 | 16.3% (inactive)
c1ccc2sc(NCC3CCCO3)nc2c1 (stereo not given) | -11.7% (inactive)
O=C(Nc1nnc(COc2ccccc2)s1)c1ccco1 | 3.1% (inactive)
Nc1[nH]c(=S)[nH]c(=O)c1-c1ccccc1 | 21.9% (inactive)
O=C(/C=C/c1ccc(N2CCCCC2)c([N+](=O)[O-])c1)c1ccc(S(=O)(=O)N2CCCC2)cc1 | 0% (inactive)
CCC(C)(C)NC(=O)C(OC(=O)c1ccco1)c1ccccc1OC (stereo not given) | 14.2% (inactive)
CC(=O)N1CCc2cc(S(=O)(=O)CCC(=O)N3CCc4ccccc4C3)ccc21 | -7.9% (inactive)
CCOC(=O)c1c(NC(=O)Nc2ccccc2)sc(C)c1C | 12.6% (inactive)
Cc1ccc(-c2nc(N)sc2C)cc1 | -11% (inactive)
CCOC(=O)c1ccc(N2C(=O)CC(N(C)CCc3ccc(OC)c(OC)c3)C2=O)cc1 (stereo not given) | 16.4% (inactive)
C=CCSc1nc2sc3c(c2c(=O)n1CC)CCc1ccccc1-3 | 71.8% (active)
Cc1ccc(-n2c(SCC(=O)N(C)C3CCS(=O)(=O)C3)nc3ccccc3c2=O)cc1 (stereo not given) | -4.5% (inactive)
COc1cc(OC)c(C2CC(=O)N3CN(c4ccccc4C)CSC3=C2C#N)cc1OC (stereo not given) | 30.5% (inactive)
